Experimental data from the supplement of paper PMC11417369.
Over roughly 25,000 sequences, “ln(normalized median fluorescence intensity)” has its median near 9.7; the highest 2% begin near 11. This is one part of a sample in which the highest values are shown more often than they occur.

Test system: PfAP2-HC AP2 domain (GST-tagged)
Assay: gcPBM binding intensity (ln(normalized median fluorescence intensity)); higher = stronger DNA binding
How it was run: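 Using an Agilent 4 × 180k array, primer-extended double-stranded 36-bp intergenic genomic probes and negative controls were exposed for 1 h to GST-fused P. falciparum DNA-binding domains expressed in E. coli. Binding was carried out in 1× PBS with 1% milk, 0.2 mg/ml BSA, 0.5% salmon testes DNA and 0.03% Triton X-100, and protein was detected with Alexa488 anti-GST antibody and a 488 nm scan. Binding intensity is the highest Masliner-normalised natural-log median intensity across replicate spots of either probe orientation.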

| Sequence | gcPBM binding intensity (ln) |
| --- | --- |
| CACAGACACGGACACACACACATATATAATATATAT [CACACA_site4495] | 10.8 |
| TATGGTATATACAACACACACACATATGTATAAATA [CACACA_site6562] | 10.5 |
| TAGATACATAAAAGTGGTACATATATATATATATAT [XGTACX_site6263] | 9.85 |
| TATACAGATAAATACACACACATATATATATATATA [CACACA_site4178] | 9.86 |
| ATTAAATAAAAAAACACACACATATATACATATATA [CACACA_site3445] | 10.6 |
| ATGTACCTATTTCATACACACACACCCACAAACAAA [CACACA_site8232] | 10.4 |
| CACATACACATACACATACACACGCATAGAAACATA [CACACA_site2136] | 10.5 |
| TAATAATACCCAAGCACACACACACCCATATATATA [CACACA_site4831] | 10.6 |
| TTTTACTAAATATATACACACATTATACAGATATAT [CACACA_site5765] | 9.86 |
| TATTTATTGTGATACTTATATTACTTAATGATTAAA [CACACA_negctrl_site676] | 9.41 |
| AATAAATATAAATACACACCCATATAAATATAAATA [CACACA_site7264] | 10.1 |
| ACCCATAAAAAGGATACACACACACCCACCCATATA [CACACA_site8205] | 10.6 |
| ATTATGCACCAACACACACACACACTCCTAAAAAAT [CACACA_site8822] | 11 |
| ATGGGACAGATATATACACACATATAAATATAAATA [CACACA_site6684] | 10 |
| TATAAAACACACACACATATATATATATATTTATAT [TGCATGCA_negctrl_site48] | 11.2 |
| TATATTTGTACATGATATTTTTTTTTTCTTTTAAAA [CACACA_negctrl_site754] | 9.43 |
| TTTAATTCTTATATTTGTACAGATTCATAATTAAAT [XGTACX_site7465] | 9.41 |
| TATACATATATATACACACACACATATATATATATA [CACACA_site1299] | 10.1 |
| ACAAATAAATATTCGCGTACTTATATAATATTACGA [XGTACX_site6428] | 9.66 |
| CAAATACATGGACACACACACATATACAGATATATA [CACACA_site5854] | 10.9 |
| TACATACATACATACACACACACATATATATATATA [CACACA_site42] | 10.2 |
| AAGGAATAATATAAAACACACACATAAATATAAATA [CACACA_site9115] | 11.4 |
| AAAAAAAAAAAAAACACACACACACGCAAATACATA [CACACA_site6474] | 11.4 |

| Sequence | gcPBM binding intensity (ln) |
| --- | --- |
| AAGGATATAAAAAAACGTACGTACGATAATATAATT [XGTACX_site1292] | 9.86 |
| CCCTTTTTTTTTTAATGTACATATAATTATATATTT [XGTACX_site8568] | 9.88 |
| TACATGAATAAACTTACACACACCCATGCATACATA [CACACA_site97] | 10.4 |
| TATACAGATAAATACACACACACATATATATATATA [CACACA_site4845] | 11.2 |
| CACACGCACGGACACACACACATATAAAATCTATAT [CACACA_site6428] | 11.1 |
| CGCACAAAAATATACACACACACATATATATTTATT [CACACA_site3645] | 10.4 |
| ATTTTAATATAAAATACACACTACTATTATAAATAT [CACACA_site4917] | 9.64 |
| ATGTTACACAGACACACACACATAAAAAAACAAAAA [CACACA_site7516] | 10.4 |
| TACAATCTAAAATACACACACACAAACATATATTTA [CACACA_site3702] | 10.7 |
| TATAAATATATATATACACACACATACACAAAAAAA [CACACA_site9191] | 10.5 |
| TAGAAGCATGGACACACACACATACATACCCATACA [CACACA_site4916] | 11.2 |
| TATTTATACACGCACACACACTTATACATTTATATA [CACACA_site7543] | 10.8 |
| ATATATATATATATTTATTCATATATTTTTTGTCTT [TGCATGCA_negctrl_site58] | 9.52 |
| AGAACAATTCTGTGGTGTACCAAAAAAAATTTAATT [XGTACX_site8082] | 9.8 |
| CACAAAAATAGACACACACACATATAAATAAATATA [CACACA_site6598] | 10.4 |
| AAAATATGTATGTAAAGTACTAATATACAAATTTTT [XGTACX_site5186] | 9.62 |
| TATTTGTAAAAATTGTGTACTTAGAAAATTCCAAAA [XGTACX_site6007] | 9.22 |
| ATTATACACCCGCGCACACACAACAAAAAAAAAAAA [CACACA_site5871] | 11.1 |
| ACCCATTTAACAAAATGTACATTATTATAATTACTT [XGTACX_site7105] | 9.72 |
| AAAAAAAAAAAAAACACACACATACACCCAAAAATG [CACACA_site4223] | 10.3 |
| TAAACAGACATATAAACACACATACATACATACATA [CACACA_site7215] | 10.2 |
| CGCACAGACGGACACACACACACATATATATATATA [CACACA_site5249] | 11.1 |
